# Results reported in the supplement of paper PMC8728848.
# This excerpt belongs to a sample that is enriched for the strongest signals.
# B1: KCR (Mus musculus), P70194 (protein)
# chain: MKEAELNRDMARYCTDNQCVSLQPQGLGPKSAALMAPRTLRHVQVILALMVVTVIFSLLALFVVASQPWRPEWNKEPPSLLLRGSNNSGHDNHSQFVRETEMQVAIQRLRDYEENSSSCHKEVQILKYQMDNVSSLVQLLGSHLEDVNADILQTKDVLKESGALALETQALRSSLEVASADIHSLRGDLEKANAMTSQTRGLLKSSTENTSAELHVLGRGLEEAQSEIQALRGSLQSANDLSSQTQGFLQHSMDNISAQIQTVRDGMERAGEKMNSLKKELETLTAQTQKANGHLEQTDAQIQGLKAELKSTSSLNSRIEVVNGQMKDASRELQTLRRDLSDVSALKSNVQMLQSNLQRAKTEMQTLKADLQATKALTAKIQGEQNRLGALQEAVAAQKQEQKTQNQVLQLIAQNWKYFNGNFYYFSRDKKPWREAEKFCTSQGAHLASVTSQEEQAFLVQTTSSGDHWIGLTDQGTEGIWRWVDGTPFNNAQSKGFWGKNQPDNWRHRNGEREDCVHVRQQWNDMACGSSYPWVCKKSTGWSAARVG
# How the values were obtained:
# Assay in all cases: glycan array binding signal (z-score within array); higher = stronger binding
# Conditions in all cases: glycan notation: IUPAC condensed, linker removed
# [1] = target: Fuc(a1-2)Gal(b1-3)GalNAc
# Method in brief: (§1)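 The binding signal is a Z-score computed within each array and averaged over linkers. Arrays of the same protein sequence at different concentrations or buffers were also averaged together. Data originate from 3228 arrays in the Consortium for Functional Glycomics database, kept only where the protein sequence was available.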
# [2] = target: Fuc(a1-2)Gal(b1-3)GalNAc(b1-4)[Neu5Ac(a2-3)]Gal(b1-4)Glc
# Method in brief: as §1
# [3] = target: Fuc(a1-2)Gal(b1-4)GlcNAc(b1-3)Gal(b1-4)GlcNAc
# Method in brief: as §1
# [4] = target: Fuc(a1-2)Gal6S(b1-4)GlcNAc
# Method in brief: as §1
# [5] = target: Fuc(a1-3)[Gal(b1-4)]GlcNAc(b1-4)Gal(b1-4)[Fuc(a1-3)]GlcNAc(b1-4)Gal(b1-4)[Fuc(a1-3)]GlcNAc
# Method in brief: as §1
# [6] = target: Fuc(a1-3)[Gal(b1-4)]GlcNAc6S
# Method in brief: as §1
# [7] = target: Fuc(a1-3)[GalNAc(b1-4)]Gal(b1-4)GlcNAc
# Method in brief: as §1
# [8] = target: Gal(a1-3)Gal(b1-4)[Fuc(a1-3)]GalNAc
# Method in brief: as §1
# [9] = target: Gal3S(b1-4)GlcNAc6S
# Method in brief: as §1
# [10] = target: Gal6S(b1-4)Glc6S
# Method in brief: as §1
# [11] = target: Gal6S(b1-4)GlcNAc
# Method in brief: as §1
# [12] = target: Glc(b1-6)Glc
# Method in brief: as §1
# [13] = target: GlcNAc(a1-6)Gal(b1-4)GlcNAc
# Method in brief: as §1
# [14] = target: GlcNAc(b1-3)Gal(b1-4)GlcNAc(b1-3)Gal(b1-4)GlcNAc
# Method in brief: as §1
# [15] = target: GlcNAc(b1-3)[GlcNAc(b1-6)]GlcNAc
# Method in brief: as §1
# [16] = target: GlcNAc(b1-4)Gal(b1-4)GlcNAc
# Method in brief: as §1
# [17] = target: GlcNAc(b1-4)[GlcNAc(b1-6)]GalNAc
# Method in brief: as §1
# [18] = target: Kdn(a2-3)Gal(b1-4)GlcNAc
# Method in brief: as §1
# [19] = target: Man(a1-2)Man(a1-2)Man(a1-3)[Man(a1-2)Man(a1-6)[Man(a1-3)]Man(a1-6)]Man(b1-4)GlcNAc(b1-4)GlcNAc
# Method in brief: as §1
# [20] = target: Neu5Ac(a2-3)Gal(b1-3)GlcNAc
# Method in brief: as §1
# [21] = target: Neu5Ac(a2-3)Gal(b1-4)[Fuc(a1-3)]GlcNAc(b1-3)Gal(b1-4)GlcNAc
# Method in brief: as §1
# [22] = target: Neu5Ac(a2-8)Neu5Ac(a2-8)Neu5Ac(a2-3)[GalNAc(b1-4)]Gal(b1-4)Glc
# Method in brief: as §1
# [23] = target: Neu5Gc(a2-3)Gal(b1-4)GlcNAc
# Method in brief: as §1
binder,measurement,setting,value
B1,glycan array binding signal (z-score),[1],-0.72
same,glycan array binding signal (z-score),[2],-0.426
same,glycan array binding signal (z-score),[3],-0.635
same,glycan array binding signal (z-score),[4],0.367
same,glycan array binding signal (z-score),[5],4.39
same,glycan array binding signal (z-score),[6],3.94
same,glycan array binding signal (z-score),[7],3.06
same,glycan array binding signal (z-score),[8],0.117
same,glycan array binding signal (z-score),[9],0.95
same,glycan array binding signal (z-score),[10],2.48
same,glycan array binding signal (z-score),[11],0.769
same,glycan array binding signal (z-score),[12],-0.566
same,glycan array binding signal (z-score),[13],2.47
same,glycan array binding signal (z-score),[14],-0.465
same,glycan array binding signal (z-score),[15],-0.721
same,glycan array binding signal (z-score),[16],-0.82
same,glycan array binding signal (z-score),[17],-0.917
same,glycan array binding signal (z-score),[18],-0.623
same,glycan array binding signal (z-score),[19],-0.336
same,glycan array binding signal (z-score),[20],-0.592
same,glycan array binding signal (z-score),[21],0.119
same,glycan array binding signal (z-score),[22],0.254
same,glycan array binding signal (z-score),[23],-0.288
